In the supplement of paper PMC12350171:
Structures can show the parent of a compound that is named as a salt. Values without a mark were called inactive.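 The calls were made as follows: active = AUC significantly below DMSO controls by Student t-fit with adjusted P under 0.01; inactive = not significantly reduced.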

system: Haemophilus parainfluenzae; assay: growth AUC normalised to DMSO control (fraction of control); higher = less growth inhibition, active = hit call of the paper; conditions: 20 µM
Outline: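 Pathogens were passaged twice under anaerobic conditions, then inoculated into pre-reduced mGAM plates at a starting OD578 of 0.01, with compound at 20 μM and 1% DMSO, and sealed with breathable membranes. For Haemophilus parainfluenzae, the medium was supplemented with hemin and NAD. OD578 was read every hour for 24 h in three biological replicates. Growth-curve AUC was calculated by the trapezoidal rule up to the exponential-to-stationary transition and normalised to DMSO controls on the same plate.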

Structure (SMILES) | growth AUC normalised to DMSO control
CC(C)(C#N)c1cc(Cn2cncn2)cc(C(C)(C)C#N)c1 [Anastrozole] | 1.1
CC(C)(C)c1ccc(C(O)CCCN2CCC(C(O)(c3ccccc3)c3ccccc3)CC2)cc1 (configuration not stated) [Terfenadine] | 0.88
NC(=O)N/N=C/c1ccc([N+](=O)[O-])o1 [Nitrofural] | 0.465 (active)
CC(=O)c1ccc2c(c1)N(CCCN(C)C)c1ccccc1S2 [Acetopromazine maleate salt] | 0.95
NS(=O)(=O)c1cc2c(cc1Cl)N=CNS2(=O)=O [Chlorothiazide] | 1.01
CN(C(=O)C(Cl)Cl)c1ccc(OC(=O)c2ccco2)cc1 [Diloxanide furoate] | 0.954
N[C@@H](Cc1cc(I)c(Oc2ccc(O)c(I)c2)c(I)c1)C(=O)O [Liothyronine] | 0.943
C[C@]12CC[C@@H]3c4ccc(O)cc4CC[C@H]3[C@@H]1C[C@@H](O)[C@@H]2O [Estriol] | 1.02
CCCC1C(=O)N2C(N(C)C)=Nc3ccc(C)cc3N2C1=O (configuration not stated) [Azapropazone] | 0.968
CC1(C)O[C@@H]2C[C@H]3[C@@H]4C[C@H](F)C5=CC(=O)CC[C@]5(C)[C@H]4[C@@H](O)C[C@]3(C)[C@]2(C(=O)CO)O1 [Flurandrenolide] | 1.03
CN1CCN(C2=Nc3cc(Cl)ccc3Nc3ccccc32)CC1 [Clozapine] | 1.02
C#CCN(C)CCCOc1ccc(Cl)cc1Cl [Clorgyline hydrochloride] | 0.943
